Measured values reported in PubChem BioAssay.
The source made the active and inactive calls.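 The calls were made as follows: active = GFP response above 150% of the DMSO level; inconclusive = fewer than 70 events counted for a yeast strain; inactive = the rest.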

test: yeast AGP1-GFP fluorescence change, single-dose – cell-based, flow cytometry, S. cerevisiae, cherry picks, confirmation (AID 2273);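 also: median GFP channel fluorescence over the whole cell population gate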; settings: S. cerevisiae AGP1-GFP strain, 3 h, at 10 µM

GFP response, % of DMSO, inactive:
Oc1ccccc1/C=N/c1c(-c2ccco2)nc2ccccn12 102%, Cc1ccc(C2=NN(S(C)(=O)=O)C(c3ccc4c(c3)OCO4)C2)cc1 (configuration not stated) 103%, COc1ccccc1NC(=O)Cn1nnc(-c2ccccc2NC(=O)c2ccco2)n1 95.4%, Cc1ccc(C(=O)N/C(=C/c2ccco2)C(=O)N2CCOCC2)cc1 102%, COc1ccc(-c2cc3cc(C(=O)O)ccn3c2C(=O)c2ccccc2)cc1 98.3%, COc1ccccc1C(=O)NNC(=S)NC(=O)c1cccs1 89.6%, CC(=O)Oc1c(C)cc(Cl)cc1C(=O)Nc1ccc([N+](=O)[O-])cc1Cl 97.9%

test: TOR pathway CIT2 reporter hit retest – S. cerevisiae, GFP fusion, cherry picks, mother/daughter gates, confirmation (AID 2274); settings: S. cerevisiae CIT2-GFP strain, flow cytometry, 3 h; at 10 µM; stronger effect = higher value

GFP response, % of DMSO, inactive:
CCN(C(=O)c1ccccc1Cl)c1ccccc1 100%, CCN(CC)CCNC(=O)Cn1c(-c2ccccn2)nc2ccccc21 97.8%, Nc1cc(N)nc(SCC(=O)N2CCc3ccccc32)n1 101%, N#C/C(=C\c1ccc(N2CCOCC2)o1)c1ccccc1 104%, CS(=O)(=O)N1CCc2cc(C(=O)Nc3ccc(COCC(F)(F)F)cc3)ccc21 110%, CCc1noc(C)c1C(=O)Nc1nc(-c2ccc(Cl)cc2Cl)cs1 94.4%, O=C(O)c1ccc2c3c(ncnc13)-c1ccccc1C2=O 123%, Cc1ccc(NC(=O)c2ccccc2)cc1 96.5%, Cc1ccc(C)c(-c2nnc(NC(=O)c3ccc([N+](=O)[O-])o3)o2)c1 90.1%, COc1ccc(N2C(=O)C(Cl)=C(Oc3cccc(OC)c3)C2=O)cc1 98.4%, Cc1cc(C)c(S(=O)(=O)ON2C(=O)c3ccccc3C2=O)cc1C 102%, O=C(COC(=O)/C=C/c1cccs1)Nc1nc(-c2ccccc2)cs1 99.7%, CCOc1ccccc1/C=C/C(=O)c1ccc(Cl)cc1 103%, O=C(NC(=S)NNC(=O)c1cnccn1)c1ccc(F)cc1 99.1%, Cc1ccc(Nc2c(-c3ccccn3)nc3ccc(C)cn23)cc1 105%, O=c1/c(=C/c2cccc3ccccc23)sc2ncnn12 112%, Cc1c(NC(=O)/C(C#N)=C/c2c(N3CCCCC3)nc3ccccn3c2=O)c(=O)n(-c2ccccc2)n1C 101%, CS(=O)(=O)N1N=C(c2ccco2)CC1c1ccc(Br)cc1 (configuration not stated) 103%, O=C(Oc1ccnc2cc(Cl)ccc12)N1CCCCCC1 92.6%, Cc1c([N+](=O)[O-])cnc(Sc2ccccc2)c1[N+](=O)[O-] 101%, Cc1cc(C(=O)Nc2nc(-c3ccccn3)cs2)ccc1[N+](=O)[O-] 105%, COc1cc(/C=C/C(=O)c2c(O)cc(C)oc2=O)cc(OC)c1O 97.3%, COc1ccc2ccccc2c1/C=N/Nc1cccc(C(=O)O)c1 103%, CCn1c(=O)c(C(=O)NC(C)C)c(O)c2ccccc21 103%, CCOc1cc(N2CCOCC2)c(OCC)cc1NC(=O)C(NC(=O)c1ccco1)C(C)C (configuration not stated) 108%, CNC(=O)/C(C#N)=C/c1c(N(Cc2ccccc2)Cc2ccccc2)nc2c(C)cccn2c1=O 106%, O=C(COc1ccccc1)N1CCN(c2ncnc3c2cnn3-c2ccccc2)CC1 98.6%, O=S(=O)(c1ccc(Oc2ccccc2)cc1)N1CCOCC1 93.9%, O=S(=O)(/N=C(/Nc1ccc(F)cc1F)c1ccc(Cl)cc1)c1ccccc1 96.4%, CC(=O)Nc1cccc(Oc2ccc(-c3noc(C)n3)cc2)c1 97.3%, C/C(=N/NC(=O)c1ccc(C(C)(C)C)cc1)c1ccccn1 112%, O=C(Sc1cccc2cccnc12)c1ccccc1Br 114%, CCOc1cc(-c2nc3cc(C)ccn3c2NCC2CCCO2)ccc1O (configuration not stated) 104%, Oc1ccccc1/C=N/c1c(-c2ccco2)nc2ccccn12 102%, Cc1ccc(C2=NN(S(C)(=O)=O)C(c3ccc4c(c3)OCO4)C2)cc1 (configuration not stated) 129%, COc1ccccc1NC(=O)Cn1nnc(-c2ccccc2NC(=O)c2ccco2)n1 99.1%, Cc1ccc(C(=O)N/C(=C/c2ccco2)C(=O)N2CCOCC2)cc1 95.9%, COc1ccc(-c2cc3cc(C(=O)O)ccn3c2C(=O)c2ccccc2)cc1 98.3%, COc1ccccc1C(=O)NNC(=S)NC(=O)c1cccs1 121%, CC(=O)Oc1c(C)cc(Cl)cc1C(=O)Nc1ccc([N+](=O)[O-])cc1Cl 90.9%

same assay, conditions: S. cerevisiae CIT2-GFP strain, flow cytometry, 3 h; measured here: daughter cell gate; at 10 µM; stronger effect = higher value

GFP response, % of DMSO, 99.7%:
CCn1c(=O)c(C(=O)NC(C)C)c(O)c2ccccc21, Oc1ccccc1/C=N/c1c(-c2ccco2)nc2ccccn12

GFP response, % of DMSO, 93.2%:
O=C(Oc1ccnc2cc(Cl)ccc12)N1CCCCCC1

GFP response, % of DMSO, 110%:
Cc1cc(C(=O)Nc2nc(-c3ccccn3)cs2)ccc1[N+](=O)[O-]

GFP response, % of DMSO, 98.3%:
Cc1cc(C)c(S(=O)(=O)ON2C(=O)c3ccccc3C2=O)cc1C, O=S(=O)(/N=C(/Nc1ccc(F)cc1F)c1ccc(Cl)cc1)c1ccccc1

GFP response, % of DMSO, 99.1%:
O=C(COC(=O)/C=C/c1cccs1)Nc1nc(-c2ccccc2)cs1, COc1ccc(-c2cc3cc(C(=O)O)ccn3c2C(=O)c2ccccc2)cc1

GFP response, % of DMSO, 104%:
N#C/C(=C\c1ccc(N2CCOCC2)o1)c1ccccc1

GFP response, % of DMSO, 101%:
CCN(C(=O)c1ccccc1Cl)c1ccccc1, Nc1cc(N)nc(SCC(=O)N2CCc3ccccc32)n1, Cc1c([N+](=O)[O-])cnc(Sc2ccccc2)c1[N+](=O)[O-], COc1ccc2ccccc2c1/C=N/Nc1cccc(C(=O)O)c1

GFP response, % of DMSO, 99.2%:
COc1cc(/C=C/C(=O)c2c(O)cc(C)oc2=O)cc(OC)c1O

GFP response, % of DMSO, 115%:
C/C(=N/NC(=O)c1ccc(C(C)(C)C)cc1)c1ccccn1, O=C(Sc1cccc2cccnc12)c1ccccc1Br

GFP response, % of DMSO, 94.8%:
O=S(=O)(c1ccc(Oc2ccccc2)cc1)N1CCOCC1

GFP response, % of DMSO, 103%:
CCOc1ccccc1/C=C/C(=O)c1ccc(Cl)cc1, CS(=O)(=O)N1N=C(c2ccco2)CC1c1ccc(Br)cc1 (configuration not stated), O=C(COc1ccccc1)N1CCN(c2ncnc3c2cnn3-c2ccccc2)CC1

GFP response, % of DMSO, 97.4%:
Cc1ccc(C(=O)N/C(=C/c2ccco2)C(=O)N2CCOCC2)cc1

GFP response, % of DMSO, 95.6%:
CC(=O)Nc1cccc(Oc2ccc(-c3noc(C)n3)cc2)c1

GFP response, % of DMSO, 97.6%:
CCc1noc(C)c1C(=O)Nc1nc(-c2ccc(Cl)cc2Cl)cs1

GFP response, % of DMSO, 105%:
O=C(O)c1ccc2c3c(ncnc13)-c1ccccc1C2=O, Cc1c(NC(=O)/C(C#N)=C/c2c(N3CCCCC3)nc3ccccn3c2=O)c(=O)n(-c2ccccc2)n1C

GFP response, % of DMSO, 93.7%:
COc1ccc(N2C(=O)C(Cl)=C(Oc3cccc(OC)c3)C2=O)cc1, CC(=O)Oc1c(C)cc(Cl)cc1C(=O)Nc1ccc([N+](=O)[O-])cc1Cl

GFP response, % of DMSO, 108%:
CS(=O)(=O)N1CCc2cc(C(=O)Nc3ccc(COCC(F)(F)F)cc3)ccc21, CCOc1cc(N2CCOCC2)c(OCC)cc1NC(=O)C(NC(=O)c1ccco1)C(C)C (configuration not stated), CNC(=O)/C(C#N)=C/c1c(N(Cc2ccccc2)Cc2ccccc2)nc2c(C)cccn2c1=O, CCOc1cc(-c2nc3cc(C)ccn3c2NCC2CCCO2)ccc1O (configuration not stated)

GFP response, % of DMSO, 90.2%:
Cc1ccc(C)c(-c2nnc(NC(=O)c3ccc([N+](=O)[O-])o3)o2)c1

GFP response, % of DMSO, 122%:
O=c1/c(=C/c2cccc3ccccc23)sc2ncnn12

GFP response, % of DMSO, 121%:
Cc1ccc(Nc2c(-c3ccccn3)nc3ccc(C)cn23)cc1

GFP response, % of DMSO, 124%:
COc1ccccc1C(=O)NNC(=S)NC(=O)c1cccs1

GFP response, % of DMSO, 130%:
Cc1ccc(C2=NN(S(C)(=O)=O)C(c3ccc4c(c3)OCO4)C2)cc1 (configuration not stated)

GFP response, % of DMSO, 96.5%:
CCN(CC)CCNC(=O)Cn1c(-c2ccccn2)nc2ccccc21, Cc1ccc(NC(=O)c2ccccc2)cc1, O=C(NC(=S)NNC(=O)c1cnccn1)c1ccc(F)cc1

GFP response, % of DMSO, 98.1%:
COc1ccccc1NC(=O)Cn1nnc(-c2ccccc2NC(=O)c2ccco2)n1
